Most compounds without a hit are left out; they make up all but 11% or so of the library.
Sm TGR inh: inhibitors of Schistosoma mansoni thioredoxin glutathione reductase. 3% of 360,000 active. Q962Y6. Potency, µM (highest dose often 114 µM), without a hit: at the top dose activity change, negative = inhibition, most hits filed as inhibitors. AID 485364. purified TGR, DTNB reduction, TNB absorbance 405 nm; note: % is set by controls: 0 for no effect and ±100 for the full control effect; nearly all actives have a fitted effect of over 60% in size
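TGR 20 nM + NADPH 100 uM (dispensed conc.), cpd preinc 15 min RT; start with NADPH (500 uM addition) then DTNB (15 mM addition). Kinetic TNB absorbance, 405 nm filter. Four-parameter Hill fit across titration.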
Pf growth 96h: P. falciparum growth inhibition at 96 hours | P. falciparum luciferase reporter growth, 96 h | Potency, µM (series often up to 28.7 µM), for inactives: top-dose activity change, negative = inhibition, actives largely listed as inhibitors | 6.9% of 320,000 active | AID 504834; note: % is set by controls: 0 for no effect and ±100 for the full control effect
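Erythrocytes infected with luciferase-expressing P. falciparum were dispensed at 2% hematocrit and 0.05% parasitemia (final), then incubated with compounds 96 hours at 37 C in 5% CO2. Luminescence after detection reagent addition reported growth.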
Pf growth 48h: inhibits P. falciparum growth in the first generation, 48 h. P. falciparum luciferase growth in erythrocytes, 48 h. Potency, µM (doses to about 28.7 µM), for the others: top-dose activity change, negative = inhibition, usual class: inhibitors. 5.9% of 310,000 active; note: % is set by controls: 0 for no effect and ±100 for the full control effect
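Luciferase-expressing parasites in RBCs, 2% Hct / 0.1% parasitemia final; RPMI 1640 + 0.5% Albumax; 37 C, 5% CO2, one generation; luminescence read-out, lower signal = inhibition.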
AMA1-RON2 inh: disrupts binding of P. falciparum AMA1 to RON2; AlphaScreen AMA1-biotinylated RON2 peptide binding; Potency, µM (highest dose often 58.2 µM), for inactives: at the top dose activity change, negative = inhibition, most hits filed as inhibitors; 0.2% of 360,000 active; AID 720542;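 note: 0% = vehicle wells and -100% = peptide control; nearly all actives have a fitted effect of over 45% in size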
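AMA1 (3D7) with his tag at 25 nM final met compounds first, then biotinylated RON2 peptide at 25 nM; detection used donor plus acceptor beads, 10 µg/mL apiece, read by AlphaScreen after 30 min at room temperature.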
NS1 inh: influenza NS1 inhibition | 0.4% of 270,000 active | AID 2326 | Potency, µM (doses to about 46.1 µM), for the others: at the highest dose activity, positive = more growth; calls by dose curve; note: actives are rising curves; nearly all actives have a fitted effect of over 50% in size
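In this qHTS, NS1 from influenza A is expressed in budding yeast, where it slows growth. Cells are switched from glucose to 2% galactose medium (pH 6.0, -URA), treated with compound, and growth recovery is read at OD600.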
* marks the source's active call; other numbers are inactive results; [ ] = another dose, or the depositor's remark. Unless noted, calls come from the whole dose curve; as a rule, active = well fitted curve in the direction sought with a large enough effect; inconclusive = small, poorly fitted or top-dose-only effect, or another doubt; inactive = no such curve, though single readings can be large; an effect the other way counts as inactive or inconclusive. Potency is the fitted concentration of half-maximal effect.

Results for CC(=O)Nc1ccc2nc(CN3CCN(Cc4ccc(F)cc4)C(CCO)C3)ccc2c1 (stereo unspecified) ?
Sm TGR inh: 25µM*; Pf growth 96h: inconclusive; Pf growth 48h: inconclusive; AMA1-RON2 inh: 11%; NS1 inh: 2%

How did O=C(CCS(=O)(=O)c1ccc(Cl)cc1)Nc1ccccc1Br do in these assays?
Sm TGR inh: 5%; Pf growth 96h: 224%; Pf growth 48h: 3%; AMA1-RON2 inh: 1%; NS1 inh: 1%

What do the screens show for `CCN1CCN(c2ccc(NC(=O)c3ccc4c(c3)[nH]c(=O)n4Cc3ccc(F)cc3)cc2)CC1`?
Sm TGR inh: -5%; Pf growth 96h: 13µM*; Pf growth 48h: 7.4µM*; AMA1-RON2 inh: inconclusive; NS1 inh: 28%

Results for c1ccc(OCc2noc(CN3CC[C@@H]4CCCC[C@H]4C3)n2)cc1 ?
Sm TGR inh: 6%[57.1 µM]; Pf growth 96h: 13µM*; Pf growth 48h: 18%; AMA1-RON2 inh: 10%; NS1 inh: -10%

What do the screens show for `CCC(=O)NCC(c1cccs1)S(=O)(=O)c1ccc(C)cc1` (stereo unspecified)?
Sm TGR inh: 89µM*; Pf growth 96h: inconclusive; Pf growth 48h: 20%; AMA1-RON2 inh: -7%; NS1 inh: inconclusive

How did CCN(CC)C(=O)c1cn(C)c2ccc(S(=O)(=O)N(CC)CC)cc2c1=O do in these assays?
Sm TGR inh: 4%; Pf growth 96h: 32%; Pf growth 48h: -12%; AMA1-RON2 inh: 8%; NS1 inh: -3%

Results for Cc1ccc(CNc2nc(-c3ccco3)nn2S(C)(=O)=O)cc1 ?
Sm TGR inh: -9%

Results for CCCCC(=O)Nc1nc(C)c(-c2csc(Nc3ccccc3OC)n2)s1 ?
Sm TGR inh: -24%; Pf growth 96h: inconclusive; Pf growth 48h: inconclusive; AMA1-RON2 inh: 6%; NS1 inh: 18%

What do the screens show for `COc1ccc(-n2nc3cc(C)c(N)c(Br)c3n2)cc1`?
Sm TGR inh: 40µM*; Pf growth 96h: inconclusive; Pf growth 48h: 20%; AMA1-RON2 inh: -5%; NS1 inh: -35%

How did CCOc1cc(C2Nc3ccccc3C(=O)N2c2ccccc2)ccc1O (stereo unspecified) do in these assays?
Sm TGR inh: 2%; Pf growth 96h: inconclusive; AMA1-RON2 inh: -2%; NS1 inh: -7%

What do the screens show for `Cc1ccccc1-c1cc2nc(NCc3ccc(N(C)C)cc3)n(C)c(=O)c2s1`?
AMA1-RON2 inh: 18µM*

How did CCN1CCN(c2cc(C)c3cc(NC(=O)c4cccc(C(F)(F)F)c4)ccc3n2)CC1 do in these assays?
Sm TGR inh: 9%

What do the screens show for `Cc1c(C)c2c(c(C)c1OC(=O)CCC(=O)O)CC[C@@](C)(CCC[C@H](C)CCC[C@H](C)CCCC(C)C)O2`?
Pf growth 96h: 12µM*; Pf growth 48h: inconclusive

How did CN[C@H](C)CCC=C(C)C do in these assays?
Pf growth 96h: inconclusive; Pf growth 48h: 0.15µM*

What do the screens show for `COC(=O)c1ccc(C23CC4(C2)[C@H](CN(Cc2ccc(-c5ccccc5)cc2)[C@@H]4c2ccccc2)C3c2ccccc2)cc1` (stereo partly specified)?
Sm TGR inh: -33%; Pf growth 96h: inconclusive; Pf growth 48h: inconclusive; AMA1-RON2 inh: 0%; NS1 inh: 0%

How did CCOC(=O)C(=NC(C)C)NNc1cc(Cl)ccc1Cl do in these assays?
Sm TGR inh: -24%; Pf growth 96h: 0%; Pf growth 48h: inconclusive; AMA1-RON2 inh: -7%; NS1 inh: 4%

How did O=C1CCC([N+](=O)[O-])C(c2cccc([N+](=O)[O-])c2)N1 (stereo unspecified) do in these assays?
Sm TGR inh: 5%; Pf growth 96h: inconclusive; Pf growth 48h: 6%; AMA1-RON2 inh: 2%

How did CCOC(=O)c1[nH]c(C)c(C(=O)NCCC2=CCCCC2)c1C do in these assays?
Sm TGR inh: 1%; Pf growth 96h: 5.2µM*; Pf growth 48h: 85%; AMA1-RON2 inh: -3%; NS1 inh: -9%

Results for CN1C(=O)/C(=C\N2CCc3ccccc32)C(=O)NC1=S ?
Sm TGR inh: inconclusive; Pf growth 96h: 9.3µM*; Pf growth 48h: 24%; AMA1-RON2 inh: 8%[2.32 µM]; NS1 inh: 18%

Results for COc1cccc(-c2nc(C(=O)NCCCN3CCOCC3)cc3c2[nH]c2ccccc23)c1 ?
Sm TGR inh: 0%; Pf growth 96h: 8.3µM*; Pf growth 48h: 13µM*; AMA1-RON2 inh: -20%; NS1 inh: -10%

What do the screens show for `Cn1ccc2c(N3CCCCCC3)cc3c(c21)C1CCC3O1` (stereo unspecified)?
AMA1-RON2 inh: 32µM*

Results for Cc1cccc(-c2cc3nc(-c4ccccc4)cc(N4CCC5(CC4)OCCO5)n3n2)c1 ?
Sm TGR inh: 5%; Pf growth 96h: -26%; Pf growth 48h: inconclusive; AMA1-RON2 inh: 63%; NS1 inh: 6%

Results for Cc1ccc2c(Cl)cc(Cl)c(OCC(=O)NC(=O)NCc3ccco3)c2n1 ?
Sm TGR inh: 0%; Pf growth 96h: inconclusive; Pf growth 48h: 2.3µM*; AMA1-RON2 inh: -7%; NS1 inh: -6%

Results for COc1cc2c(cc1OC)C(COc1ccccc1OC)N(C(=O)c1ccco1)CC2 (stereo unspecified) ?
Sm TGR inh: inconclusive; Pf growth 96h: 6.6µM*; Pf growth 48h: inconclusive; AMA1-RON2 inh: -8%

Results for COC(=O)c1ccc2nc(NC(=O)C3CC3)sc2c1 ?
Sm TGR inh: 5%; Pf growth 96h: 52%; Pf growth 48h: 90%; AMA1-RON2 inh: -5%; NS1 inh: -12%

How did Cc1nnc2sc(-c3ccc(NC(=O)CSc4ccc(Cl)cc4)cc3)nn12 do in these assays?
Sm TGR inh: -13%; Pf growth 96h: inconclusive; Pf growth 48h: 5.2µM*; AMA1-RON2 inh: 1%; NS1 inh: -58%

Results for Cc1ccc(NC(=O)c2nc(S(=O)(=O)Cc3ccccc3C)ncc2Cl)cc1C ?
Sm TGR inh: 11µM*; Pf growth 96h: inconclusive; Pf growth 48h: 31%; AMA1-RON2 inh: -10%; NS1 inh: -6%

Results for N#Cc1ccc(CSc2ncnc3c2cnn3Cc2ccccc2)cc1 ?
Sm TGR inh: 0%; Pf growth 96h: 7.4µM*; Pf growth 48h: inconclusive; AMA1-RON2 inh: 14%; NS1 inh: -5%

How did CC(=O)c1ccc(NC2=C(N3CCOCC3)C(=O)c3ccccc3C2=O)cc1 do in these assays?
Sm TGR inh: -16%; Pf growth 96h: 0.52µM*; Pf growth 48h: 0.83µM*; AMA1-RON2 inh: inconclusive; NS1 inh: -7%
